Laboratory results from a collection of fitness landscapes (doi:10.1016/j.celrep.2020.107928).
Whole data set: some 81,000 sequences, median “one-hybrid fitness for binding NBS DNA” near -0.1, cut for the highest 2% near 0.36. Only a selection was taken, and the highest values are over-represented in it overall.

B1: Caulobacter ParB omega fusion; a variant is named by its letters at X, in order, B8GW30 (parent)
chain: MESVVVGEPGMSEGRRGLGRGLSALLGEVDAAPAQAPGEQLGGSREAPIEILQRNPDQPRRTFREEDLEDLSNSIREKGVLQPILVRPSPDTAGEYQIVAGERAWRAAQRAGLKTVPIMVRELDDLAVLEIGIIENVQRADLNVLEEALSYKVLMEKFERTQENIAQTIGKSXSHVANXMRLLXLPDEVQSYLVSGELTAXHARAIAAAADPVALAKQIIEGGLSVRETEALARKAPNLSAGKSKGGRPPRVKDTDTQALESDLSSVLGLDVSIDHRGSTGTLTITYATLEQLDDLCNRLTRGI

Variants of: B1
Assay: one-hybrid fitness for binding NBS DNA (the Noc-binding site; scaled: cognate 1, non-cognate 0); higher = stronger binding
Settings: with NBS DNA site
Outline: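 In E. coli USO, a HIS3 reporter with its site placed 19 bp from the promoter was used to select Caulobacter ParB variants randomised at four specificity codons. Growth lasted 48 hours at 37°C on histidine-free M9 containing 0.1 mM IPTG and 5 mM 3-AT. Fitness was taken as the log change in variant-to-wild-type read ratio from Illumina sequencing of pre- and post-selection plasmids, rescaled between the non-cognate and cognate sites.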

Row | Variant | one-hybrid fitness for binding NBS DNA
1 | YDCG | ≤ 0.2
2 | IGGI | ≤ 0.2
3 | EAAG | ≤ 0.2
4 | QLER | 0.266
5 | QLAP | ≤ 0.2
6 | QLRD | ≤ 0.2
7 | QLPR | 0.232
8 | QLYR | 0.425
9 | QLAR | 0.478
10 | QLSP | ≤ 0.2
11 | QLIR | 0.294
12 | QLFR | 0.329
13 | QLRR | 0.943
14 | QLSN | ≤ 0.2
15 | QLSR | 0.464
16 | CSWC | ≤ 0.2
17 | YYPG | ≤ 0.2
18 | WYCF | ≤ 0.2
19 | HGNS | ≤ 0.2
20 | FIMG | ≤ 0.2
21 | PPDN | ≤ 0.2
22 | GYQT | ≤ 0.2
23 | DTTS | ≤ 0.2
24 | TWKT | ≤ 0.2

Row | Variant | one-hybrid fitness for binding NBS DNA
25 | SACG | ≤ 0.2
26 | QLQR | 0.483
27 | QLCD | ≤ 0.2
28 | QLHR | 0.519
29 | QLLR | 0.415
30 | QLLS | ≤ 0.2
31 | QLHH | ≤ 0.2
32 | QLCR | 0.468
33 | QLCP | ≤ 0.2
34 | QLQD | ≤ 0.2
35 | QLLP | ≤ 0.2
36 | QLQH | ≤ 0.2
37 | QLHP | ≤ 0.2
38 | LLRD | ≤ 0.2
39 | RCWE | ≤ 0.2
40 | ILMW | ≤ 0.2
41 | QNKK | ≤ 0.2
42 | WACV | ≤ 0.2
43 | ARFF | ≤ 0.2
44 | YTQC | ≤ 0.2
45 | KEGR | ≤ 0.2
46 | VEDR | ≤ 0.2
47 | QLGN | ≤ 0.2
48 | QLGD | ≤ 0.2

Row | Variant | one-hybrid fitness for binding NBS DNA
49 | QLGR | 0.496
50 | NTCV | ≤ 0.2
51 | LCVN | ≤ 0.2
52 | QFHT | ≤ 0.2
53 | QLHT | 0.393
54 | QPHT | ≤ 0.2
55 | QIHN | ≤ 0.2
56 | QIHK | ≤ 0.2
57 | QTHG | 0.234
58 | QLHG | ≤ 0.2
59 | QCHT | 0.551
60 | QIHT | 0.425
61 | QTHC | 0.248
62 | QTHT | 0.648
63 | NTKL | ≤ 0.2
64 | YMTV | ≤ 0.2
65 | HSGS | ≤ 0.2
66 | THQS | ≤ 0.2
67 | HCNT | ≤ 0.2
68 | MGAT | ≤ 0.2
69 | QAHT | 0.414
70 | QSHT | 0.429
71 | QHHT | 0.419
72 | QWHT | ≤ 0.2

Row | Variant | one-hybrid fitness for binding NBS DNA
73 | QHHY | ≤ 0.2
74 | QNHT | ≤ 0.2
75 | QAHF | ≤ 0.2
76 | QAHC | ≤ 0.2
77 | QHHK | ≤ 0.2
78 | PYTI | ≤ 0.2
79 | TEKH | ≤ 0.2
80 | AHRE | ≤ 0.2
81 | QKNF | ≤ 0.2
82 | QKNR | 0.747
83 | QKDF | ≤ 0.2
84 | QKNC | 0.201
85 | QKDR | 0.425
86 | SPCS | ≤ 0.2
87 | VPAP | ≤ 0.2
88 | YAMK | ≤ 0.2
89 | GQTK | ≤ 0.2
90 | INGE | ≤ 0.2
91 | QVNS | 0.377
92 | QVDR | ≤ 0.2
93 | QVQS | ≤ 0.2
94 | QVNN | ≤ 0.2
95 | QVND | ≤ 0.2
96 | QVRS | 0.482

Row | Variant | one-hybrid fitness for binding NBS DNA
97 | QVQR | 0.368
98 | QVYS | 0.202
99 | QVQN | ≤ 0.2
100 | QVNR | 0.465
101 | QVDS | ≤ 0.2
102 | QVRD | ≤ 0.2
103 | SVQD | ≤ 0.2
104 | CSRY | ≤ 0.2
105 | EQAR | ≤ 0.2
106 | RYPY | ≤ 0.2
107 | WMPP | ≤ 0.2
108 | AHEF | ≤ 0.2
109 | GQCW | ≤ 0.2
110 | EIHG | ≤ 0.2
111 | GPST | ≤ 0.2
112 | VMSA | ≤ 0.2
113 | LYRR | ≤ 0.2
114 | GDTA | ≤ 0.2
115 | QVFR | 0.302
116 | QVYR | 0.306
117 | QVAH | ≤ 0.2
118 | QVGR | 0.426
119 | QVSN | ≤ 0.2
120 | QVSR | 0.38

Row | Variant | one-hybrid fitness for binding NBS DNA
121 | QVGP | ≤ 0.2
122 | QVLR | 0.305
123 | QVAR | 0.384
124 | QVRR | 0.77
125 | QVGD | ≤ 0.2
126 | QVSD | ≤ 0.2
127 | GHLS | ≤ 0.2
128 | CPPV | ≤ 0.2
129 | SSGL | ≤ 0.2
130 | QAQG | ≤ 0.2
131 | VSSH | ≤ 0.2
132 | ELVL | ≤ 0.2
133 | DGRA | ≤ 0.2
134 | PHAM | ≤ 0.2
135 | TTRG | ≤ 0.2
136 | QVKR | 0.786
137 | QVVR | 0.285
138 | QVHR | 0.436
139 | QVHN | ≤ 0.2
140 | QVKG | ≤ 0.2
141 | QVHD | ≤ 0.2
142 | SFPV | ≤ 0.2
143 | PNKV | ≤ 0.2
144 | CGYT | ≤ 0.2

Row | Variant | one-hybrid fitness for binding NBS DNA
145 | FDPN | ≤ 0.2
146 | SLHW | ≤ 0.2
147 | LRRR | 0.483
148 | LCKR | 0.207
149 | LRVR | 0.207
150 | LRKR | 0.452
151 | LRDR | ≤ 0.2
152 | LRYR | ≤ 0.2
153 | LRGN | ≤ 0.2
154 | TTRD | ≤ 0.2
155 | YFPL | ≤ 0.2
156 | PYKL | ≤ 0.2
157 | RLSN | ≤ 0.2
158 | RKSN | ≤ 0.2
159 | RKSS | 0.544
160 | RLSS | 0.411
161 | RHSN | ≤ 0.2
162 | RPSS | ≤ 0.2
163 | RLSD | ≤ 0.2
164 | RKSP | ≤ 0.2
165 | RFSS | 0.231
166 | RHSS | 0.438
167 | RCSS | 0.522
168 | RHSP | ≤ 0.2

Row | Variant | one-hybrid fitness for binding NBS DNA
169 | TAMR | ≤ 0.2
170 | PIWS | ≤ 0.2
171 | TISQ | ≤ 0.2
172 | GDNM | ≤ 0.2
173 | KDTE | ≤ 0.2
174 | EWSR | ≤ 0.2
175 | APCT | ≤ 0.2
176 | RMSH | ≤ 0.2
177 | RASH | ≤ 0.2
178 | RSSS | 0.437
179 | RASS | 0.421
180 | RASN | ≤ 0.2
181 | RMSD | ≤ 0.2
182 | RMSS | 0.439
183 | RSSP | ≤ 0.2
184 | RSSD | ≤ 0.2
185 | LPKA | ≤ 0.2
186 | QSPH | ≤ 0.2
187 | HLSL | ≤ 0.2
188 | NDNR | ≤ 0.2
189 | NAKL | ≤ 0.2
190 | QILN | ≤ 0.2
191 | TTWI | ≤ 0.2
192 | SQRH | ≤ 0.2

Row | Variant | one-hybrid fitness for binding NBS DNA
193 | QPCR | ≤ 0.2
194 | QKCR | 0.519
195 | QACR | 0.447
196 | QECR | ≤ 0.2
197 | QKCD | ≤ 0.2
198 | QACH | ≤ 0.2
199 | QKCM | ≤ 0.2
200 | QCCR | 0.599
201 | QMCY | 0.212
202 | QMCR | 0.509
203 | QMCM | ≤ 0.2
204 | QACS | 0.272
205 | SHHD | ≤ 0.2
206 | AWRT | ≤ 0.2
207 | FPKF | ≤ 0.2
208 | NPPH | ≤ 0.2
209 | KTTD | ≤ 0.2
210 | EIVG | ≤ 0.2
211 | PQLT | ≤ 0.2
212 | LLMK | ≤ 0.2
213 | QICR | 0.377
214 | QHCR | 0.473
215 | QTCR | 0.679
216 | QSCN | ≤ 0.2

Row | Variant | one-hybrid fitness for binding NBS DNA
217 | QICS | 0.216
218 | QTCG | ≤ 0.2
219 | QSCD | ≤ 0.2
220 | QTCF | ≤ 0.2
221 | QICG | ≤ 0.2
222 | QHCS | 0.279
223 | QHCN | ≤ 0.2
224 | QSCR | 0.493
225 | SPDS | ≤ 0.2
226 | SFYS | ≤ 0.2
227 | PAKH | ≤ 0.2
228 | GLKV | ≤ 0.2
229 | DMTR | ≤ 0.2
230 | PHDI | ≤ 0.2
231 | QSYR | 0.458
232 | QCYR | 0.606
233 | QGYR | ≤ 0.2
234 | QSYD | ≤ 0.2
235 | QWYR | 0.201
236 | QSRR | 1
237 | QDRR | 0.275
238 | QGRR | 0.33
239 | HTCT | ≤ 0.2
240 | HKQR | ≤ 0.2

Row | Variant | one-hybrid fitness for binding NBS DNA
241 | IERR | ≤ 0.2
242 | GCNT | ≤ 0.2
243 | VMRG | ≤ 0.2
244 | EMRQ | ≤ 0.2
245 | IITW | ≤ 0.2
246 | YLQI | ≤ 0.2
247 | KRMD | ≤ 0.2
248 | KRMR | 0.51
249 | KRMS | 0.396
250 | KRMN | ≤ 0.2
251 | KSMR | ≤ 0.2
252 | KCMR | ≤ 0.2
253 | KCMT | ≤ 0.2
254 | KRMT | 0.539
255 | DRMT | ≤ 0.2
256 | TALF | ≤ 0.2
257 | RADT | ≤ 0.2
258 | RTNT | 0.636
259 | RIDT | ≤ 0.2
260 | RINP | ≤ 0.2
261 | RSNT | 0.503
262 | RSDT | ≤ 0.2
263 | RTDT | 0.284
264 | RSNN | ≤ 0.2

Row | Variant | one-hybrid fitness for binding NBS DNA
265 | RTNN | ≤ 0.2
266 | RANT | 0.496
267 | RANP | ≤ 0.2
268 | RINT | 0.554
269 | WWTD | ≤ 0.2
270 | LSRK | ≤ 0.2
271 | SSTW | ≤ 0.2
272 | ASEC | ≤ 0.2
273 | SYLM | ≤ 0.2
274 | SHDP | ≤ 0.2
275 | PPLD | ≤ 0.2
276 | IVCR | ≤ 0.2
277 | GYLC | ≤ 0.2
278 | RHDT | 0.258
279 | RMNH | 0.26
280 | RHND | ≤ 0.2
281 | RMDT | 0.226
282 | RPNT | ≤ 0.2
283 | RFNT | 0.279
284 | RMNT | 0.546
285 | RCNT | 0.589
286 | RHNT | 0.508
287 | ADTR | ≤ 0.2
288 | WVAC | ≤ 0.2

Row | Variant | one-hybrid fitness for binding NBS DNA
289 | TAAM | ≤ 0.2
290 | SGRG | ≤ 0.2
291 | CNSI | ≤ 0.2
292 | HRTD | ≤ 0.2
293 | KSYC | ≤ 0.2
294 | QIYR | 0.348
295 | QPYR | ≤ 0.2
296 | QCRR | 1.13
297 | QIRR | 0.867
298 | QWRR | 0.355
299 | QPRR | 0.365
300 | QERR | 0.245
301 | QIPR | 0.203
302 | GWMI | ≤ 0.2
303 | TGPP | ≤ 0.2
304 | RGHW | ≤ 0.2
305 | KLGK | ≤ 0.2
306 | AATY | ≤ 0.2
